What all share (design): scale not given: direction of the effect not stated beside the values
The target in experiment [1] is Protein translocase subunit SecA (Escherichia coli (strain K12)) (UniProt P10408). Put plainly: Assay to Identify E. coli SecA ATPase Inhibitors. In kind it is functional. The note with it: 30 µM.
In experiment [2] the target is T1, Ubiquitin-activating enzyme e1, putative (Leishmania donovani (strain BPK282A1)) (UniProt E9BSI1).
T1 sequence (whole entry): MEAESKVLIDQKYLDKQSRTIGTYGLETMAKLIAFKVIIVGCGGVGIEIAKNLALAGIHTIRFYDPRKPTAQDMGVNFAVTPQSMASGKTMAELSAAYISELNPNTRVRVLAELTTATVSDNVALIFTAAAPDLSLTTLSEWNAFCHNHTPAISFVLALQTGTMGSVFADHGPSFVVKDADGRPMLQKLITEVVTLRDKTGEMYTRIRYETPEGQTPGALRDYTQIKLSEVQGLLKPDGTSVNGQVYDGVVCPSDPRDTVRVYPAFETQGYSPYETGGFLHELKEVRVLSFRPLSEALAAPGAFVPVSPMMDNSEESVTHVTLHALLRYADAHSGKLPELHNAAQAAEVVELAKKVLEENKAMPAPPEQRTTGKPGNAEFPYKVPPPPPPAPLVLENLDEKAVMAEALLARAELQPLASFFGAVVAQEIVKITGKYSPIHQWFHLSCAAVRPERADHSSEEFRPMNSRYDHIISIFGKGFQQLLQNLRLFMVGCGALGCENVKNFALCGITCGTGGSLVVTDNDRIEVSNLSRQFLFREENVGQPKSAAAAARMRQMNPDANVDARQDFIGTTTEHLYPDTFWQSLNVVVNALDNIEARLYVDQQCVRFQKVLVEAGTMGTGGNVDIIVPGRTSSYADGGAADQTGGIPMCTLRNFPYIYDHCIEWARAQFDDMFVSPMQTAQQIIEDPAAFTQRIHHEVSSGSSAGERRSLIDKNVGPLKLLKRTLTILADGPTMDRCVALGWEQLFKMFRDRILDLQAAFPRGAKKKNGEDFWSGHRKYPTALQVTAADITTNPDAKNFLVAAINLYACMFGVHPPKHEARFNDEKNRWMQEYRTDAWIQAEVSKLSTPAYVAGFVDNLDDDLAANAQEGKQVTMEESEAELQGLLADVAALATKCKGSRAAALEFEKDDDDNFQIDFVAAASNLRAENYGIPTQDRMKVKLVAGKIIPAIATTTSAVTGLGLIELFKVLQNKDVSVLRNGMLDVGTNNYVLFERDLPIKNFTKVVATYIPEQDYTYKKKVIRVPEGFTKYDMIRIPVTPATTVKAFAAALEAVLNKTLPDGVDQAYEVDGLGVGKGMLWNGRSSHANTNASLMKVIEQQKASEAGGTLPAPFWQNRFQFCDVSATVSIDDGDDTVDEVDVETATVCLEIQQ
The experiment is described as follows: Leishmania donovani Ubiquitin Activating Enzyme (LdE1). In kind it is functional. The note with it: 30 µM.

The target in experiment [3] is AMP-activated protein kinase, AMPK (Homo sapiens) (UniProt P54646+O43741+P54619+Q9UGJ0+Q9Y478+Q13131+Q9UGI9). Put plainly: AMP-dependent Kinase enzyme assay. An in vitro enzyme assay that detects ADP turnover that is directly proportional to AMPK activity. This uses naive AMPK that is activated during the assay with MK-8722. In kind it is functional. The note with it: 30 µM.

The target in experiment [4] is Sialic acid-binding Ig-like lectin 9 (Homo sapiens) (UniProt Q9Y336). Put plainly: Hs-Siglec9 ALPHAscreen SOP 20170721. The note with it: 10 µM. A general note: In Alpha technology, singlet oxygen from a donor bead excites a nearby acceptor bead.
Another experiment deals with Trypanosoma cruzi. Put plainly: Trypanosoma cruzi phosphomannomutase and mannose-1-phosphate guanylyltransferase assay. The note with it: 10 µM. In kind it is functional.
Experiment [5] addresses T2, Arginase-2, mitochondrial (Homo sapiens) (UniProt P78540).
T2 sequence (whole entry): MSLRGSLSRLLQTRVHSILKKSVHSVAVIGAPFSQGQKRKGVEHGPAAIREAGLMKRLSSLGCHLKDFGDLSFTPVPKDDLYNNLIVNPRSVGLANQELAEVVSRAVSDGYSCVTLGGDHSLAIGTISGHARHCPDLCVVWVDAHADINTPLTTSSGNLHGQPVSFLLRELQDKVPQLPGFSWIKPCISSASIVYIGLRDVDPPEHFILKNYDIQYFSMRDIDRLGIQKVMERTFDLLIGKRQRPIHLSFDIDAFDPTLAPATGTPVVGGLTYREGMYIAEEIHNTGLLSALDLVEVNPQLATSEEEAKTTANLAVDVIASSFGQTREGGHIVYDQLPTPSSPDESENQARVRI
The experiment is described as follows: in vitro enzyme assay to detect the production of urea directly proportional to the activity of Arginase II. Further: in the data most compounds retested in dose-response had high values. Type of experiment: functional. The note with it: 33.3 µM.

Experiment [6] deals with T3, Proteasome subunit beta (Trypanosoma cruzi) (UniProt O96673).
T3 sequence (whole entry): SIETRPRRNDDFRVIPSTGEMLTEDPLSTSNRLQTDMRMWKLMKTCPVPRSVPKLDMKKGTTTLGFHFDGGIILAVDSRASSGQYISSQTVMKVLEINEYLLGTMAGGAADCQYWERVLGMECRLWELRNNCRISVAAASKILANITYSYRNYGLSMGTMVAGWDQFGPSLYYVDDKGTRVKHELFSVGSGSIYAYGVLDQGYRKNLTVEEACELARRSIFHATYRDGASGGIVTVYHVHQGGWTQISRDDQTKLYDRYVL
The experiment is described as follows: Trypanosoma cruzi proteasome chymotrypsin-like activity (TcProtChymo) assay. Further: in the data most compounds retested in dose-response had high values. Type of experiment: functional. The note with it: 9.37 µM.

The species named for another experiment is Homo sapiens. The experiment is described as follows: To identify inhibition of the IFN signalling (Jak-Stat) pathway via expression of an eGFP reporter gene under the control of an IFN-stimulated response element (ISRE) containing MxA promoter. The note with it: 30 µM. In kind it is functional.
The target in experiment [7] is T4, Tyrosyl-tRNA synthetase, putative (Trypanosoma cruzi (strain CL Brener)) (UniProt Q4DSP6).
T4 sequence (whole entry): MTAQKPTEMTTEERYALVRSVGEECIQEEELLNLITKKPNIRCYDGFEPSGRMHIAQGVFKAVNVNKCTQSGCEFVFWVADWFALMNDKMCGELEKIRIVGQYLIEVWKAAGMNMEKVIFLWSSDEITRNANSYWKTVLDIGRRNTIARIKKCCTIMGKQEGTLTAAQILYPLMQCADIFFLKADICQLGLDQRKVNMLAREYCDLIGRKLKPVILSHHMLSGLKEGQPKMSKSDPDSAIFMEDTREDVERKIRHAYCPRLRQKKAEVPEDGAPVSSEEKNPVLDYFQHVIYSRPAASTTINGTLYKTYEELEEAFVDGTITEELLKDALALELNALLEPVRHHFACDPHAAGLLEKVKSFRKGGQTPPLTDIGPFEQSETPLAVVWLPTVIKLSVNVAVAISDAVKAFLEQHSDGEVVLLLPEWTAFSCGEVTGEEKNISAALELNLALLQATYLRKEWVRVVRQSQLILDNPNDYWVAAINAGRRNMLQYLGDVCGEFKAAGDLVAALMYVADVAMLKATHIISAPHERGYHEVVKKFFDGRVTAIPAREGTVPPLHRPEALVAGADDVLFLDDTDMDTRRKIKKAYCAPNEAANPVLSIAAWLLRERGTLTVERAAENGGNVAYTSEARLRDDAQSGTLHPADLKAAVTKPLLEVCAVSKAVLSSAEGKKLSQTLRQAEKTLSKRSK
The experiment is described as follows: Trypanosoma cruzi tyrosyl tRNA synthetase (TcYRS) _High Tyrosine SOP. Further: in the data most compounds retested in dose-response had high values. Type of experiment: functional. The note with it: 30 µM.

In experiment [8] the target is T4, Tyrosyl-tRNA synthetase, putative (Trypanosoma cruzi (strain CL Brener)). Put plainly: Trypanosoma cruzi tyrosyl tRNA synthetase (TcYRS) SOP. Type of experiment: functional. The note with it: 30 µM.
Experiment [9] concerns the target Chromo domain-containing protein 1 (Saccharomyces cerevisiae (strain ATCC 204508 / S288c) (Baker's yeast)) (UniProt P32657). Put plainly: ScCHD-1 Enzyme Inhibition Assay. Further: in the data most compounds retested in dose-response had high values. Type of experiment: functional. The note with it: 30 µM.

For some of these results: Results with a measured potency or affinity are listed apart.

Protein translocase subunit SecA (Escherichia coli (strain K12)), sequence (P10408 whole entry): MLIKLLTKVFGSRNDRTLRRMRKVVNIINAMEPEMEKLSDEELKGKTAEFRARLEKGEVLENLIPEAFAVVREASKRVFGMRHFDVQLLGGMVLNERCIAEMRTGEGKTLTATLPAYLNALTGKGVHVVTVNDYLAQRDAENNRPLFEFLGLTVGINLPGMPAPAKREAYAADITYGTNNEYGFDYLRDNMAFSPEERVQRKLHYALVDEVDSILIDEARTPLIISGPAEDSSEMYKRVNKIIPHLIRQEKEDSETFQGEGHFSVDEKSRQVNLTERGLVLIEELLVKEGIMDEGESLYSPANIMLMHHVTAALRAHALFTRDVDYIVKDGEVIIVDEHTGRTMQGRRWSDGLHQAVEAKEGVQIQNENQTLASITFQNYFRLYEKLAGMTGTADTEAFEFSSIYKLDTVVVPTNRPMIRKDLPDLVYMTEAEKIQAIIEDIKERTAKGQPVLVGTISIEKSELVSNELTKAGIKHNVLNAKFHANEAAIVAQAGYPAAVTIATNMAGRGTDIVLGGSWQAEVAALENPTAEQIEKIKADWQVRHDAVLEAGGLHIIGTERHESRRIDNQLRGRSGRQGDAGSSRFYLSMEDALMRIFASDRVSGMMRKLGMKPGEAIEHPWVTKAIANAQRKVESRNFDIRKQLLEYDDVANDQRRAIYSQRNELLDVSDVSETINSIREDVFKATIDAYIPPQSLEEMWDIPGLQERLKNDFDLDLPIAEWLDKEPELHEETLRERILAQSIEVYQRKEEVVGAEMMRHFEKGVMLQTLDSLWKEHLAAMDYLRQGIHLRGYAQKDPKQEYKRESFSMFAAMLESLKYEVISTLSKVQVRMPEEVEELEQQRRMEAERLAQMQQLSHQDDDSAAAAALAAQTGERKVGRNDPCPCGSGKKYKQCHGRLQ
Sialic acid-binding Ig-like lectin 9 (Homo sapiens), sequence (Q9Y336 whole entry): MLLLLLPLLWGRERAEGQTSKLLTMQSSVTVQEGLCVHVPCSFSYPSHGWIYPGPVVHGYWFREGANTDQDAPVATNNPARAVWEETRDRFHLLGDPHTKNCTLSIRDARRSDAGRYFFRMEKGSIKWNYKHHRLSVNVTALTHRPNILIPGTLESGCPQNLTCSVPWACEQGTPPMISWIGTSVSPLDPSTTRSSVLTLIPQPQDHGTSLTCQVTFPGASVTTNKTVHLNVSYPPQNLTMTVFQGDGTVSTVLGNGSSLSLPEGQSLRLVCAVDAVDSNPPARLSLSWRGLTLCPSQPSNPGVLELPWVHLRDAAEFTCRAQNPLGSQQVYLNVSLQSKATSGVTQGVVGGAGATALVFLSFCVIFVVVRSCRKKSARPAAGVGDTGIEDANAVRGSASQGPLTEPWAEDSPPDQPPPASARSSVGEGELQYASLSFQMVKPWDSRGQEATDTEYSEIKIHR
Chromo domain-containing protein 1 (Saccharomyces cerevisiae (strain ATCC 204508 / S288c) (Baker's yeast)), sequence (P32657 whole entry, the tested form may be a part): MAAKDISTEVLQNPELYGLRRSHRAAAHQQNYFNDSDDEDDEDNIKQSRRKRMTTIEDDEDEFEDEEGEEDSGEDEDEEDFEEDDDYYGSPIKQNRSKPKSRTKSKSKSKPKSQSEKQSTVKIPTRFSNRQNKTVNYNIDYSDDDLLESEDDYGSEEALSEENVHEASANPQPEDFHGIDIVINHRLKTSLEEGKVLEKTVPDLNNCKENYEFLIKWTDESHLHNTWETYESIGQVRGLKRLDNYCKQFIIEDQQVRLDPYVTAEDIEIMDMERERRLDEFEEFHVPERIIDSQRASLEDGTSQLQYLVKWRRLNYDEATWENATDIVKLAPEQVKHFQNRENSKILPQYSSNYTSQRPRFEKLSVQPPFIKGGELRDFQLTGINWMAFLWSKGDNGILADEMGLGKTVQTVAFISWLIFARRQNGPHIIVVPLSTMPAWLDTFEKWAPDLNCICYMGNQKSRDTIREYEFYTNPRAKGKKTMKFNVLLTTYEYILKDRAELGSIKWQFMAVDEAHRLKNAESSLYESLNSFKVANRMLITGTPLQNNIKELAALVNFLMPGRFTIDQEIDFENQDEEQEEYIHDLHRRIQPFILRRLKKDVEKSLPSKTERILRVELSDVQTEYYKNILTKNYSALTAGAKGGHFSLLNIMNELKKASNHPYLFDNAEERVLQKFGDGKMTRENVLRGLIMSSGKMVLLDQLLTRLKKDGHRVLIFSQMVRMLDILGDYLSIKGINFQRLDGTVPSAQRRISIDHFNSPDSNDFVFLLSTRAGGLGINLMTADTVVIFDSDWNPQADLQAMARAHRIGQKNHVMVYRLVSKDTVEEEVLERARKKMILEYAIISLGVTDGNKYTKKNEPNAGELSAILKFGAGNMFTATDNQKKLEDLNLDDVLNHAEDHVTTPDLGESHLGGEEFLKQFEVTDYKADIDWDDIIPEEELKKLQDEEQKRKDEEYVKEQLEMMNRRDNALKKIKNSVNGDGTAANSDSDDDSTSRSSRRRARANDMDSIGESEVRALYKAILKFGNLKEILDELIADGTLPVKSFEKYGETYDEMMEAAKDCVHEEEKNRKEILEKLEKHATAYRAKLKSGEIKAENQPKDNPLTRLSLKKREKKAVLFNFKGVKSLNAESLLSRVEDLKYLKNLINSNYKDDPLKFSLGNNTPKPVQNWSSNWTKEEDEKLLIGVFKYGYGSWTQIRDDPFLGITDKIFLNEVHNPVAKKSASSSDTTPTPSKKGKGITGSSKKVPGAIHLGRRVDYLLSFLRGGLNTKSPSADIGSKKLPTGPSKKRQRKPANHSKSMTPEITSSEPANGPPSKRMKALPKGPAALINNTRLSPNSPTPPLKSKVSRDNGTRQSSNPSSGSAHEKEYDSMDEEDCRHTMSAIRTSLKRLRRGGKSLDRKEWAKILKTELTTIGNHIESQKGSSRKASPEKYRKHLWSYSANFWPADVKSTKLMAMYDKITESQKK

As to `O=C(c1ccn(-c2ccccc2Cl)n1)N1CCSCC1`, the Percent Effect in experiment [1] is -4.68%; in experiment [2], 8.11%; in [3] it was 1.31%; in [4], 12.9%; with Trypanosoma cruzi, -6.55%; in experiment [5], 1.74%. Also, the Percent Effect in [6] is 3.69%; in the experiment filed under Homo sapiens, 20.1%; in experiment [7], 0%; in [8], 11.1%; in experiment [9], -3.09%.

Consider `Cc1cnn(CCNCc2ccc(OCC(N)=O)cc2)c1`, for which the Percent Effect in experiment [1] is -7.27%; in experiment [2] it was 5.33%; in [3], -3.69%; in [4] it was 3.41%; in the experiment with Trypanosoma cruzi, 3.8%; in [5], 5.21%. In addition, the Percent Effect in [6] is 4.36%; in the experiment listed under Homo sapiens, -9.67%; in experiment [7], 3.83%; in experiment [8] it was 8.64%; in experiment [9], -7.44%.

For `CSc1nccn1-c1cccc(C(=O)NCC2CC2)c1`, the Percent Effect in experiment [1] is -4.93%; in experiment [2], 7.89%; in experiment [3], 0.0421%; in experiment [4] it was 2.24%; in the experiment with Trypanosoma cruzi, 6.82%; in experiment [5], -1.44%. Besides, the Percent Effect is 3.13% in experiment [6]; 2.37% in the experiment filed under Homo sapiens; 5.42% in experiment [7]; 13.6% in [8]; 2.32% in experiment [9].

On to `CN1CC(=O)N(c2cnn(C)c2)CC12CCN(Cc1nccn1C)C2` (stereo not drawn), for which the Percent Effect was -0.706% in [1]; 8.22% in experiment [2]; 4.05% in experiment [3]; 7.48% in [4]; -4.17% with Trypanosoma cruzi; -0.399% in experiment [5]. The Percent Effect is 10.2% in experiment [6]; 6.84% in the experiment listed under Homo sapiens; 4.17% in experiment [7]; 6.17% in [8]; -4.89% in experiment [9].

As for `Cn1nc(C2CCCN(C(=O)Cc3ccsc3)C2)c2nccnc21` (stereo not drawn), the Percent Effect in [1] is -5.11%; in [2], 9.46%; in experiment [3], 7.86%; in [4] it was 10.4%; in the experiment with Trypanosoma cruzi, -5.14%; in experiment [5], -1.16%. For the same molecule, the Percent Effect is 8.89% in experiment [6]; 23.9% in the experiment filed under Homo sapiens; -1.07% in [7]; 6.49% in [8]; -13.9% in experiment [9].

As for `c1ccc(-c2nc(CN3CCCC3Cn3cncn3)cs2)cc1` (stereo not drawn), the Percent Effect was -2.21% in experiment [1]; -17.7% in [2]; -1.4% in experiment [3]; 4.03% in [4]; 3.68% in the experiment with Trypanosoma cruzi; -2.28% in experiment [5]. Besides, the Percent Effect in experiment [6] was 1.39%; in the experiment listed under Homo sapiens, -16.9%; in experiment [7] it was 4.43%; in [8], 3.8%; in [9] it was 25.8%.

As for `COc1ccccc1CC(=O)NS(=O)(=O)c1ccc(C(N)=O)cc1`, the Percent Effect was -0.063% in experiment [1]; 0% in experiment [2]; 0.334% in [3]; 0.784% in experiment [4]; -0.374% with Trypanosoma cruzi; 9.25% in [5]. Besides, the Percent Effect in experiment [6] is 1.35%; in the experiment listed under Homo sapiens, -4.28%; in experiment [7], 3.88%; in experiment [8], -2.44%; in experiment [9] it was -0.229%.

Consider `CC(C(N)=O)S(=O)(=O)Cc1cc(Cl)c2c(c1)OCO2` (stereo not drawn), for which the Percent Effect in experiment [1] was -0.171%; in experiment [2], 15.8%; in experiment [3], 1.18%; in experiment [4] it was -10.6%; in the experiment with Trypanosoma cruzi, -3.83%; in [5], 7.91%. Further, the Percent Effect in experiment [6] is 6.51%; in the experiment filed under Homo sapiens, 7.44%; in experiment [7], 5.42%; in experiment [8] it was 13.6%; in experiment [9], -7.99%.

The values are drawn from ChEMBL document CHEMBL3988442, “University of Dundee, Small-Polar-MMV Screening Library” (2021).
